An excerpt weighted towards active compounds, which were near 11% of everything screened.
ALDH1A1 inh = inhibitors of human aldehyde dehydrogenase 1A1. Purified ALDH1A1, NADH fluorescence, propionaldehyde substrate. P00352. Potency, µM (doses to about 75.3 µM), hits mostly inhibitors. 220,000 compounds, 7.3% hits
HPGD block = blocks human HPGD enzyme activity. P15428. purified HPGD, NADH fluorescence kinetic, PGE2 substrate. Potency, µM, usual class: inhibitors. AID 894. 150,000 compounds, 4.3% hits
Target sequence (P15428 whole entry, looked up): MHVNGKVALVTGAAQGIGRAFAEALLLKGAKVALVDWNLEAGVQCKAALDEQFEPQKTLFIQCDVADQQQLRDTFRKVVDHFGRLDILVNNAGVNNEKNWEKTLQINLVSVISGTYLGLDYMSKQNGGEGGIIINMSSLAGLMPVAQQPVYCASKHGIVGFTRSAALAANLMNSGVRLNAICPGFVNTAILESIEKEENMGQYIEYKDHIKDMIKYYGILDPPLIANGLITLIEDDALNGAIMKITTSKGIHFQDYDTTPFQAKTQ
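20 nM HPGD preincubated 15 min at room temperature with compound in 50 mM Tris-HCl pH 8, 0.01% Tween 20. Started with 1 mM NAD+ and 30 uM prostaglandin E2; NADH fluorescence (360/450 nm) read 5 times over 30-s intervals, last minus first.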
PNC assembly inh = blocks assembly of the perinucleolar compartment. PC3M PTB-GFP, PNC prevalence imaging, 16 h; active compounds read low. activity change (PNC), negative = inhibition, % at 10 µM. 140,000 compounds, 3.1% hits;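 active = readout at or below -70, meaning at least 70% loss of cells showing the perinucleolar compartment, a nuclear body marking cancer cells; inconclusive = readout between -30 and a set limit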
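Read-out is percentage of cells bearing a perinucleolar compartment, from automated 20x imaging of fixed, Hoechst-stained PC3M PTB-GFP cells. Cells were seeded 4 h, then exposed 16 h to compound (23 nl of library stock) in duplicate plates.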
A number is an active result; i = inactive; ? = inconclusive; nt = no result given; [ ] = another dose, or the depositor's remark. Unless noted, calls follow the shape of the dose curve; as a rule, active = well fitted inhibition curve with a large enough effect (not every such curve was filed as active); inconclusive = small, poorly fitted or top-dose-only effect, or another doubt; inactive = no such curve, though single readings can be large or run the other way.

SMILES | ALDH1A1 inh | HPGD block | PNC assembly inh
Cc1ccc(-n2nnnc2SCCNS(=O)(=O)c2ccccc2)cc1C | 5µM | i | ?
CCN(CC(=O)NC1CCCCCC1)S(=O)(=O)c1ccccc1 | i | i | -80
S=C(Nc1ccc(Cl)cc1)Nc1cccc2cnccc12 | 18µM | ? | i
Cc1cc(C(=O)C(=O)O)c(C)n1-c1ccc(Cl)c(Cl)c1 | i | nt | nt
S=c1[nH]nc(Nc2ccccc2Cl)s1 | 1.4µM | nt | nt
CCOC(=O)c1c(NC(=O)c2ccc(N3C(=O)C4C5C=CC(C5)C4C3=O)cc2)sc2c1CCCC2 (configuration not stated) | ? | ? | i
C/C(CCc1ccco1)=N/NC(=O)CCC(=O)Nc1ccc(Br)cc1 | i | i | ?
C=C1C[C@H](OC(=O)C(C)(O)CCl)C2C(=C)C(=O)O[C@@H]2C2C1C[C@H](O)[C@]2(O)CCl (some centres not stated) | i | i | nt
CC1CCCN(S(=O)(=O)c2ccc(NC(=O)Cn3nnc(-c4ccccc4F)n3)cc2)C1 (configuration not stated) | ? | i | i
COCCNC(=O)C1(CC(C)C)C=CCN1C(C)=O (configuration not stated) | i | i | nt
Cc1cc(C)c(S(=O)(=O)n2c([N+](=O)[O-])cnc2C)c(C)c1 | ? | i | i
Cc1ccc(C)c(S(=O)(=O)Nc2ccccc2C(=O)Nc2ccc(S(=O)(=O)Nc3ncccn3)cc2)c1 | ? | ? | i
O=C(NNC1=NCCC1)C1CC1 | i | nt | nt
CC(=O)N1CCC2(CC1)CCN(c1ccccc1)CC2 | i | i | nt
NNC(=O)c1ccc(Cn2cc(Cl)cn2)cc1 | 11µM | i | i
Cc1cccc(C(=O)NNC(=O)c2ccco2)c1 | i | i | ?
CN1CCN(C(=O)c2ccc(S(=O)(=O)c3ccc(Br)cc3)cc2)CC1 | i | nt | i
CCCS(=O)(=O)n1nc(-c2ccc(Br)cc2)cc1N | i | i | -119.3
CC(=O)NC1C(OCCOc2ccc(Cl)cc2Cl)OC(COC(C)=O)C(OC(C)=O)C1OC(C)=O (configuration not stated) | i | i | i
Cc1c(CCOC(=O)c2cc([N+](=O)[O-])cc([N+](=O)[O-])c2)sc[n+]1CCCCS(=O)(=O)[O-] | i | nt | nt
CCOC(=O)C1(Cc2ccccc2Cl)CCN(C(=O)CN2CCOC2=O)CC1 | i | nt | nt
C=CCn1c(-c2ccccc2)c[nH]c1=S | ? | ? | -117
COc1ccc(N2C(=O)CC(N3CCN(c4ccc(S(C)(=O)=O)cc4)CC3)C2=O)cc1 (configuration not stated) | 22.4µM | i | i
CC(C(=O)NCC1CCCCC1)N1CCN(S(=O)(=O)c2ccccc2F)CC1 (configuration not stated) | 15.8µM | nt | nt
CC(=N)C1=C(O)CC(C)(C)CC1=O | ? | i | i
SMILES | ALDH1A1 inh | HPGD block | PNC assembly inh
CCN1CCc2c(sc(NC(=S)NC(=O)c3ccccc3)c2C#N)C1 | ? | i | i
O=C(Cn1c2[n+](c3ccccc31)CC(O)CS2)c1ccccc1 (configuration not stated) | i | nt | nt
CCOC(=O)C1CCCN(Cc2ccc3c(c2)OCO3)C1 (configuration not stated) | 13µM | i | i
CCC(CO)n1c(SCc2cc([N+](=O)[O-])cc3c2OCOC3)nc2ccccc2c1=O (configuration not stated) | i | i | i
O=C(NCCCO)/C(=C/c1ccco1)NC(=O)c1ccc(Br)o1 | ? | i | i
Cc1ccc(S(=O)(=O)N2CCOCC(=O)NCCOCCNC(=O)COCC2)cc1 | i | i | i
c1cncc(-c2nnc(SCc3cccc4ccccc34)o2)c1 | i | 25.1µM | ?
COc1cccc(CNc2ccc3c(c2)CCC3)c1 | 13µM | i | i
CC1(C)CC(=O)CC(=O)/C1=N\Nc1c(Cl)cc(Cl)cc1Cl | 6.3µM | i | ?
COc1cc(/C=C/C(=O)OCC(=O)NCc2cccs2)ccc1OCC#N | i | ? | i
COC(=O)c1coc(-c2ccc(OC)cc2)c1C(=O)OC | ? | ? | i
CCOc1nc(N2CCOCC2)nc(N2CCOCC2)n1 | i | nt | nt
COCCNC(=O)/C(C#N)=C/c1cc(C)n(-c2ccc(C)cc2)c1C | 5.6µM | nt | nt
CCNC(=S)N1CCc2ccccc2C1 | i | nt | nt
CCc1nnc(NC(=O)CSc2nnnn2-c2cccc(C(=O)OC)c2)s1 | ? | 14µM | i
N#C/C(C(=O)N1CCCCC1)=C1/N=C(N)c2ccccc21 | ? | 14µM | i
O=C(NCC(=O)N(CC1CCCO1)C(C(=O)NC1CCCCC1)c1cccnc1)c1cccs1 (configuration not stated) | i | nt | nt
CCCCn1c(=O)n(CC(=O)Nc2ccc(OC)c(Cl)c2)c(=O)c2c1nc(CO)n2CCC | ? | i | i
COC(=O)c1ccccc1NC(=S)N(Cc1ccc2c(c1)OCO2)Cc1cc2cc(OC)ccc2[nH]c1=O | ? | i | i
CC(C)(C)Nc1nc(N2CCCC2)nc(N2CCCC2)n1 | 0.5µM | i | ?
Cc1ccc(CCN2C(=O)c3ccccc3C2C(=O)NCc2cccnc2)cc1 (configuration not stated) | i | nt | nt
CC(=O)OC[C@@H]1O[C@H](C/C=N\OC[C@@H](O)[C@H]2O[C@H]3OC(C)(C)O[C@H]3[C@@H]2O)C=C[C@@H]1OC(C)=O | i[13.5 µM] | nt | nt
CCCCNC(=O)N1CCN(Cc2ccc(F)cc2)CC1 | i | nt | nt
COc1cccc(C(C)N(C)Cc2nc(-c3ccoc3)oc2C)c1 (configuration not stated) | i | nt | nt
CC1(C(=O)NC2CCCCCCC2)CCC(=O)N1Cc1cccs1 (configuration not stated) | i | i | i
SMILES | ALDH1A1 inh | HPGD block | PNC assembly inh
COC(=O)C1=C(C(=O)OC)[C@@H]2N(C)c3ccccc3[C@@]23C[C@@H](C(=O)OC)N(S(=O)(=O)c2ccc(C)cc2)C3=N1 | i[13.5 µM] | i | nt
COC(=O)N[C@H](c1ccccc1)[C@@]1(C)C[C@@H]1[C@@H](C)C(=O)Nc1ccc2ccccc2c1 | 7.9µM | i | nt
O=C(c1cnn(C(=O)c2cccc(S(=O)(=O)N3CCOCC3)c2)c1)c1cc(Cl)cc(Cl)c1O | i | nt | nt
O=C(CCN1C(=O)C2CC=C(Cl)CC2C1=O)NCc1ccccc1 (configuration not stated) | ? | i | i
CNC(=S)NC(CC(=O)OC)c1ccc2c(c1)OCO2 (configuration not stated) | i | nt | nt
CCN(CC(=O)NCc1ccc(F)cc1)Cc1nc2cc(Cl)ccc2c(=O)[nH]1 | 22µM | 32µM | i
Cn1c(SCc2nc(-c3ccc(Cl)cc3)no2)nnc1-c1cccs1 | i | i | -110.7
C/C(=N\NC(=O)c1cccc(Cl)c1)C1C(=O)c2ccccc2C1=O | 12.6µM | ? | i
